Inconclusive results are not listed. Activity calls are given as the source filed them. Calls come from the whole dose curve; as a rule, active = well fitted inhibition curve with a large enough effect in the repeat runs; inconclusive = weak or mixed curves; inactive = no such curve, though single readings can be large or run the other way.
% is set by controls: 0 for no effect and ±100 for the full control effect; potency is the fitted concentration of half-maximal effect.

Sequence of Cytochrome P450 2C9 (Homo sapiens) (P11712 whole entry, looked up): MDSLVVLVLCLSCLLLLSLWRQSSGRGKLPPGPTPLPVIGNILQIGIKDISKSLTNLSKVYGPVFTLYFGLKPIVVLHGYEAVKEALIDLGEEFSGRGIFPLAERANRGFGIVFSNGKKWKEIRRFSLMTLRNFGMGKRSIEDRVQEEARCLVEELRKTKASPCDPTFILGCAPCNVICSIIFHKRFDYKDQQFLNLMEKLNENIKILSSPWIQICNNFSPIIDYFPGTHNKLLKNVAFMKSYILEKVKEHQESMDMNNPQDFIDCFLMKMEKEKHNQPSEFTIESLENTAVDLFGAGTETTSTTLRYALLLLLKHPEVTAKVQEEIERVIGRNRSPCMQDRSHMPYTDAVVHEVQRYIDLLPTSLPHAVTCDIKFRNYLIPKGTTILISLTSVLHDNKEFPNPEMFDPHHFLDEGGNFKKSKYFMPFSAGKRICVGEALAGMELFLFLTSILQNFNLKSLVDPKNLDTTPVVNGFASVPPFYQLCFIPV

For the assay, the target named is Cytochrome P450 2C9 (Homo sapiens) (UniProt P11712). The experiment in a line: Cytochrome P450 family 2 subfamily C member 9 (CYP2C9) small molecule antagonists: luciferase biochemical (cell-free) qHTS assay (AID 1645842). Note: nearly all actives have a fitted effect of over 55% in size. The settings on record: P450-Glo CYP2C9 enzyme assay, luciferin luminescence; series mostly up to 57.4 µM; activity change, negative = inhibition: at the top concentration. In a few lines:
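P450-Glo CYP2C9 system: proluciferin substrate with enzyme in mix containing 0.4% BSA, 10 min at room temperature, then NADPH regeneration solution added and incubated 1 h at 37C. Detection reagent stopped reaction; luminescence read after 20 min as RLU.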
Turning to `CC1(C#N)CCN(c2c(C(=O)N3CCN(S(C)(=O)=O)CC3)cnc3ccc(F)cc23)CC1`, the “activity change, negative = inhibition” value was -15.1% (inactive).

Turning to `CC1(C#N)CCN(c2c(C(=O)N3CCC(C(=O)C4CC4)CC3)cnc3c(F)cc(F)cc23)CC1`, the Potency is 9.52 µM (active).

Turning to `COc1ccccc1OCCn1c(NC(=O)c2ccccc2Cl)nc2ccccc21`, the Potency was 3.79 µM (active).

Take `CCOc1ccc(CCNC(=O)C2CCCN(c3nnc(C)c4c(C)n(-c5ccccc5)nc34)C2)cc1` (centres undefined): the Potency is 3.01 µM (active).

As to `COc1ccc(C(=O)Oc2ccc(C(c3c(C)[nH][nH]c3=O)c3c(C)[nH][nH]c3=O)cc2)cc1`, the Potency is 10.7 µM (active).

As to `CC(CCC(=O)O)C1CC[C@H]2C3[C@H](O)C[C@@H]4C[C@H](O)CCC4(C)[C@H]3C[C@H](O)C12C` (some centres undefined), the “activity change, negative = inhibition” value was 2.91% (inactive).

Turning to `Cc1ccc(CNC(=O)C2CCN(S(=O)(=O)c3c(C)noc3/C=C/c3ccccc3F)CC2)o1`, the “activity change, negative = inhibition” value was 7.45% (inactive).

Take `Cc1ccccc1CNC(=O)CCCn1c(=O)c2cccn2c2ccccc21`: the Potency is 9.52 µM (active).

In the case of `C=CCNCCCCCC[N+](C)(C)C`, the “activity change, negative = inhibition” value is 2.27% (inactive).

With `O=c1c2c(on1Cc1ccccc1)CCNCC2`, the Potency is 10.7 µM (active).

As for `CCc1ccc(S(=O)(=O)NCc2ccc3c(c2)CCN3C(=O)c2ccc(C)cc2)cc1`, the Potency is 0.674 µM (active).

Regarding `COc1ccc(-c2noc(CCCC(=O)Nc3cccc(Cl)c3C)n2)cc1`, the Potency was 3.79 µM (active).

In the case of `O=C(CC1N=C2c3ccccc3N=C(SCc3ccc(Cl)cc3)N2C1=O)NCCc1ccccc1` (centres undefined), the Potency was 1.9 µM (active).

Regarding `Cc1ccc(Cn2c(CN3CCC(C(=O)NCCc4ccccc4)CC3)cc3ccccc32)cc1`, the Potency was 2.13 µM (active).

As for `O=c1cc2nc(-c3cccs3)nc(SCCOc3ccc(Cl)cc3)n2[nH]1`, the Potency was 19 µM (active).

For `CCCCn1cnc2cc(NCc3ccccc3Cl)ccc21`, the Potency is 2.13 µM (active).

With `COc1ccc(C(Nc2ccccn2)c2ccc3ccc(C)nc3c2O)cc1C` (centres undefined), the Potency is 2.68 µM (active).

For `O=C(CC1N=C2c3ccccc3N=C(SCc3ccc(F)cc3)N2C1=O)NC1CCCCC1` (centres undefined), the Potency is 2.68 µM (active).

Turning to `COc1cccc(-c2oc3ccc(C)cc3c(=O)c2O)c1`, the Potency was 7.56 µM (active).

For the molecule `Cc1cncn1CCc1nc2c3ccccc3nc(SCC(=O)Nc3cccc(Cl)c3)n2n1`, the Potency was 0.425 µM (active).

In the case of `Cc1ccc(C2=CC(c3ccccc3C)n3c(nc4ccccc43)N2)cc1` (centres undefined), the Potency is 3.38 µM (active).

On to `CC1(C#N)CCN(c2c(C(=O)N3CCN(C(=O)C4CC4)CC3)cnc3ccc(Cl)cc23)CC1`, for which the Potency is 16.9 µM (active).

Regarding `NC(=O)c1ccc(Cc2c(-c3cccc(-c4ccccc4)c3)[nH]n(-c3nc(C(=O)O)cs3)c2=O)cc1`, the Potency was 26.8 µM (active).

`COC(=O)c1c(-c2ccc(Cl)cc2)noc1N1CCN(c2ccccc2OC)CC1`: the “activity change, negative = inhibition” value is -9.53% (inactive).

On to `CCCOCc1cc(CN2CCN(c3cccc(Cl)c3)CC2)c(O)c2ncccc12`, for which the Potency is 6.74 µM (active).

As to `Cc1ccc(-n2c(SCc3ccccc3F)nc3[nH]ncc3c2=O)cc1C`, the Potency is 13.5 µM (active).

Consider `CCOc1ccc(CNC(=O)Cn2c(=O)c3cccn3c3ccc(F)cc32)cc1OC`, for which the “activity change, negative = inhibition” value was 2.21% (inactive).

As for `Cc1ccc(-n2c(SCc3ccccc3C)nc3[nH]ncc3c2=O)cc1C`, the Potency is 21.3 µM (active).

Regarding `Cc1cccc2nc(-c3ccccn3)c(Nc3ccc(F)cc3)n12`, the Potency is 1.2 µM (active).

As to `CCOC(=O)c1ccc(NC(=O)CSc2cc(-c3ccccc3)nc(C)n2)cc1`, the Potency was 0.952 µM (active).

On to `Cc1ccnc(NC(c2cccc(O)c2)c2ccc3ccc(C)nc3c2O)c1` (centres undefined), for which the Potency was 9.52 µM (active).

Consider `CC1(C#N)CCN(c2c(C(=O)N3CCN(C(=O)C4CC4)CC3)cnc3c(F)cc(F)cc23)CC1`, for which the Potency was 12 µM (active).

As for `Clc1cccc(-n2ncc3c(NCCCn4ccnc4)ncnc32)c1`, the Potency is 0.379 µM (active).

Take `Cc1nnc(N2CCC(C(=O)NCCc3ccccc3Cl)CC2)c2nn(-c3ccccc3)c(C)c12`: the Potency is 1.9 µM (active).

In the case of `O=C(O)C1CSC(C(=O)O)N1` (centres undefined), the “activity change, negative = inhibition” value was 6.42% (inactive).

Turning to `Cc1ccc(S(=O)(=O)Nc2nc3n(n2)C(c2ccc(F)cc2)C=C(c2ccccc2)N3)cc1` (centres undefined), the “activity change, negative = inhibition” value was -2.67% (inactive).

`COc1cc(C(c2c(C)[nH][nH]c2=O)c2c(C)[nH][nH]c2=O)ccc1OC(=O)c1ccccc1F`: the Potency was 10.7 µM (active).

On to `Cc1noc(/C=C/c2cccs2)c1S(=O)(=O)N1CCC(C(=O)NCc2ccc(Cl)cc2)CC1`, for which the Potency was 0.213 µM (active).

For `CCc1ccc(-n2c(SCc3cccc(F)c3)nc3[nH]ncc3c2=O)cc1`, the Potency is 12 µM (active).

The values are drawn from PubChem BioAssay (NCATS).
